Results on ten compounds are retold here after PubChem BioAssay (NCATS).

A number with no mark means an inactive call. Results filed as inconclusive are left out. Calls of active or inactive are those of the source. Calls come from the whole dose curve; as a rule, active = well fitted curve in the direction sought with a large enough effect; inconclusive = small, poorly fitted or top-dose-only effect, or another doubt; inactive = no such curve, though single readings can be large; an effect the other way counts as inactive or inconclusive.

A short description of assay [1]: HEK-293 Cancer Cell Toxicity qHTS against the NCATS CANVASS Library (AID 1347355). Note: potency is the fitted concentration of half-maximal effect; nearly all actives have a fitted effect of over 65% in size. The conditions noted are these: HEK-293 viability, CellTiter-Glo luminescence, 72 h. The gist of the method: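 Cells at 1000/well were given compound 4 h after plating in an 11-point series. Viability was read by CellTiter-Glo luminescence after 72 h at 37 degrees C.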
A general note: Quantitative high-throughput screening tests each substance at several concentrations.

The target of assay [2] is Luciferin 4-monooxygenase (Photinus pyralis) (UniProt P08659). The experiment in a line: Firefly luciferase counterscreen qHTS: Assay Interference Panel against the NCATS CANVASS Library (AID 1347363). Note: series mostly up to about 57 µM. The gist of the method: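 Purified P. pyralis luciferase (0.04 ug/mL, 4x reagent) added to Tris-acetate buffer with 0.013 mM D-luciferin, 0.013 mM ATP and 13.3 mM Mg-acetate; compounds preincubated 15 min, then luminescence read after 5 min, RT.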
Sequence of Luciferin 4-monooxygenase (Photinus pyralis) (P08659 whole entry, looked up): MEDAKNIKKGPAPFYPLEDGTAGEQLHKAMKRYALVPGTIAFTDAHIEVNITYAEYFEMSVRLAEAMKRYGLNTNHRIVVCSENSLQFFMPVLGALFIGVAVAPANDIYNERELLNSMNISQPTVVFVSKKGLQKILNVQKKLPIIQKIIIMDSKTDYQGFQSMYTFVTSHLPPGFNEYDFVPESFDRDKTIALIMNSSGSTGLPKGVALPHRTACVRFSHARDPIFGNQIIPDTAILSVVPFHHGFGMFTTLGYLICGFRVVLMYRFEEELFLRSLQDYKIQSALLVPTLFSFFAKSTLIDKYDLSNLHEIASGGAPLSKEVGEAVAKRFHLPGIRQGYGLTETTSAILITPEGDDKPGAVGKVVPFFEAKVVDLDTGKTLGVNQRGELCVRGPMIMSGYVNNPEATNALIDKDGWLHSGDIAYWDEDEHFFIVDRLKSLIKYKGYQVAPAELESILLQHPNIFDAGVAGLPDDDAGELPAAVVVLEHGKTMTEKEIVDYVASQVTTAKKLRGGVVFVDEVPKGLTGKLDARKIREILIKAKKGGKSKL
(In general: Counterscreens check selectivity or assay interference.)

Assay [3] is described as follows: KB-8-5-11 Cancer Cell Toxicity qHTS against the NCATS CANVASS Library (AID 1347364). Note: potency is the fitted concentration of half-maximal effect; nearly all actives have a fitted effect of over 75% in size. Conditions: KB-8-5-11 MDR cells viability, CellTiter-Glo, 72 h. The essentials: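 KB-8-5-11 cells, 500/well in DMEM + 10% FBS, given compounds in an 11-point series. Incubated 72 h at 37 °C. Viability by CellTiter-Glo luminescence. Confirmation also run with 1 uM tariquidar.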
Assay [4] can be described thus: KB-3-1 Cancer Cell Toxicity qHTS against the NCATS CANVASS Library (AID 1347366). Note: potency is the fitted concentration of half-maximal effect; nearly all actives have a fitted effect of over 75% in size. Conditions: KB-3-1 viability, CellTiter-Glo luminescence, 72 h. The essentials: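 Seed KB-3-1 cells at 500/well in DMEM with 10% FBS, add compounds, incubate 72 hr at 37C and 5% CO2, then add CellTiter-Glo and read luminescence after 10 minutes.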
Assay [5] in a line: qHTS for ATAD5 Agonist screened against the NCATS CANVASS Library (AID 1347367).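 Note: luciferase reporter driven by ATAD5 which rises upon DNA damage.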 The essentials: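 Step one plated reporter cells and let them acclimate 5hr. Step two pinned compounds with MMS as positive and 0.46% DMSO as negative control. After 16hr incubation, fluorescence viability then luminescence were read.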
Assay [6] is described as follows: qHTS for ATAD5 Antagonist screened against the NCATS CANVASS Library (AID 1347370). Note: potency is the fitted concentration of half-maximal effect; nearly all actives have a fitted effect of over 65% in size. The conditions noted are these: HEK293T-ATAD5-luc, 5-FUrd stimulated, luminescence, 16 h. The essentials:
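HEK293T cells with stably integrated ATAD5-luciferase reporter, 2000/well, 5 h attachment; compounds plus 10 µM 5-fluorouridine, 16 h at 37 °C. Luciferase luminescence read, with CellTiter-Fluor viability read first.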

The target in assay [7] is Nuclear receptor subfamily 1 group I member 3 (Homo sapiens) (UniProt Q14994). As to the kind of experiment: qHTS for Constitutive Androstane Receptor (CAR) Agonist screened against the NCATS CANVASS Library (AID 1347373).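 Note: every well also contained 1.5 µM PK11195 alongside the test compound.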 The gist of the method: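 HepG2 cells stably carrying hCAR and a CYP2B6-2.2kb luciferase reporter, treated 24hr at 37C with compounds plus 1.5uM PK11195; activation by ONE-Glo luminescence, viability by CellTiter-Fluor.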
Sequence of Nuclear receptor subfamily 1 group I member 3 (Homo sapiens) (Q14994 whole entry, looked up): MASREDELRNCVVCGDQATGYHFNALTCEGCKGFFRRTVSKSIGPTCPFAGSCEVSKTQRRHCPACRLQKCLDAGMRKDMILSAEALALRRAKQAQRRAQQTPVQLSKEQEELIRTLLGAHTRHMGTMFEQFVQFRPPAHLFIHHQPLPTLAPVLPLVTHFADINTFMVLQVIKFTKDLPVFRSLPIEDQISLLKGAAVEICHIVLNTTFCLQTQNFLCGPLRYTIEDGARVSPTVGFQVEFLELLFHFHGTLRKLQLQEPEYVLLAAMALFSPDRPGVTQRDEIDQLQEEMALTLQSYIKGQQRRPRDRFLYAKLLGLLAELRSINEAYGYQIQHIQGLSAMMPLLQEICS

Assay [8] can be described thus: 10-beta competent E. coli microbial cell viability qHTS against the NCATS CANVASS Library (AID 1347376). Note: series mostly up to about 46 µM. The essentials: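 10-beta competent E. coli (0.2 OD) were exposed overnight at 37C to compounds in an 11-point series. Viability was read as ATP-dependent BacTiter-Glo luminescence after 20 min at room temperature.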
Assay [9] is described as follows: qHTS for Antimalaria activity screened against the NCATS CANVASS Library (AID 1347380). Note: potency is the fitted concentration of half-maximal effect; nearly all actives have a fitted effect of over 40% in size. The conditions noted are these: P. falciparum Dd2 growth, SYBR Green fluorescence, 72 h. The essentials: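 Red blood cells infected with P. falciparum Dd2 (2.5% hematocrit final, 0.3% parasitemia) were exposed to compounds in an 11-point qHTS series for 72 hr at 37C under 5% O2 and 5% CO2. Lysis buffer with SYBR Green was then added for 18 hr, and fluorescence was read at 485/535 nm.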

Assay [10] in a line: Inflammasome Signaling qHTS Counterscreen: IL-1-beta AlphaLISA counterscreen against the NCATS CANVASS Library (AID 1347381).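 Note: cell-free check with purified IL-1β in medium and no THP-1 cells; series mostly up to about 57 µM.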 The gist of the method:
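Cell-free interference check: compounds added to medium spiked with 4 pg purified IL-1β. Anti-IL-1β acceptor beads (6 ug/mL) with 0.6 nM biotinylated antibody added for 1 h at RT, then streptavidin donor beads (24 ug/mL) for 30 min in the dark. AlphaLISA read at 680/615 nm.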

Assay [11] in a line: qHTS for Activators of p53 Stress Response Pathway screened against the NCATS CANVASS Library (AID 1347388). Note: potency is the fitted concentration of half-maximal effect. The conditions noted are these: p53RE-bla HCT-116, beta-lactamase reporter, 16 h. The gist of the method:
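p53RE-bla HCT-116 cells (4000/well) were pre-incubated for 5 h, then treated with compound (11 points) for 16 h at 37C. After 2 h with CCF4, the 460/530 nm ratio gave reporter activation; CellTiter-Glo measured viability.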

Assay [12] is described as follows: qHTS assay for small molecule disruptors of mitochondrial membrane potential screened against the NCATS CANVASS Library (AID 1347389). Note: potency is the fitted concentration of half-maximal effect; nearly all actives have a fitted effect of over 60% in size. Conditions: HepG2 mitochondrial membrane potential, m-MPI red/green ratio, 1.5 h. The essentials:
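HepG2 cells (2,000/well) plated overnight, then exposed to compounds in 11-point qHTS series for 1 h at 37C before 30 min Mito-MPS dye; depolarization read as fall in red aggregate (590 nm) to green monomer (535 nm) fluorescence.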

A short description of assay [13]: qHTS for activators of Nrf2/ARE signaling pathway screened against the NCATS CANVASS Library (AID 1347391). Note: nearly all actives have a fitted effect of over 60% in size. The gist of the method:
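ARE-bla HepG2 beta-lactamase reporter cells exposed to compounds for 16 h at 37C; CCF4 substrate 2 h, fluorescence at ex 405 nm, em 460/530 nm. Viability by CellTiter-Glo luminescence.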

Assay [14] can be described thus: Vero-766 cells viability qHTS against the NCATS CANVASS Library: Counterscreen for Zika virus inhibition assay (AID 1347394). Note: potency is the fitted concentration of half-maximal effect; nearly all actives have a fitted effect of over 60% in size. The conditions noted are these: Vero 766 viability, CellTiter-Glo luminescence, 72 h. The essentials:
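This cytotoxicity counterscreen uses African green monkey Vero 766 cells in the absence of Zika virus. Compounds are incubated with cells for 72 h, and ATP-based luminescence reports viability.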

Assay [15] can be described thus: Redox Reaction Profiling qHTS: Assay Interference Panel against the NCATS CANVASS Library (AID 1347401). The essentials: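 Compounds in 11-point series incubated with 5 uM resazurin and 200 uM DTT in 50 mM HEPES pH 7.3, 50 mM NaCl. Resorufin fluorescence (Ex 525/Em 598) read before and after 15 min in the dark.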
Assay [16] can be described thus: qHTS to identify inhibitors of the type 1 interferon - major histocompatibility complex class I in skeletal muscle: primary screen against the NCATS Mechanism Interrogation Plate v5.0 (MIPE) Libary (AID 1347411). Note: nearly all actives have a fitted effect of over 65% in size. Note: potency is the fitted concentration of half-maximal effect. The essentials:
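Immortalized human myoblasts (C25cl48) with HiBit knocked into endogenous HLA-B*08:01 were stimulated with 4 ng/ml IFN-beta and given compounds in 11-point 1:3 titration from 46 uM. After 24 h at 37 C, lytic HiBiT luminescence was read.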

Assay [17] can be described thus: qHTS to identify inhibitors of the type 1 interferon - major histocompatibility complex class I in skeletal muscle: primary screen against the NCATS Pharmaceutical Collection (AID 1347407).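 Note: luminescence of HiBiT knocked into endogenous HLA-B as interferon-induced MHC class I level.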 The gist of the method: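 Cells were seeded with 4 ng/ml IFN-beta, incubated 1 h, then dosed with compounds over eight 1:5 steps up to 46 uM final. After 24 h at 37 C, HiBiT lytic reagent was added and luminescence read after 10 min lysis in the dark.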

Assay [18] deals with Protein phosphatase 1D (Homo sapiens) (UniProt O15297). The experiment in a line: RapidFire Mass Spectrometry qHTS Assay for Modulators of WT P53-Induced Phosphatase 1 (WIP1) (AID 1347424).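 Note: amount of dephosphorylated VEPPL-S-QETFS peptide product formed by WIP1; potency is the fitted concentration of half-maximal effect.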 The gist of the method: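 10 nM WIP1 preincubated with compounds 1 hr at room temperature in pH 7.5 Tris buffer with 30 mM MgCl2, 1 mM TCEP; 2 uM VEPPL-pS-QETFS phosphopeptide for 5 min, formic acid quench; dephosphorylated product quantified by RapidFire MS against labelled standard.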
Sequence of Protein phosphatase 1D (Homo sapiens) (O15297 whole entry, looked up): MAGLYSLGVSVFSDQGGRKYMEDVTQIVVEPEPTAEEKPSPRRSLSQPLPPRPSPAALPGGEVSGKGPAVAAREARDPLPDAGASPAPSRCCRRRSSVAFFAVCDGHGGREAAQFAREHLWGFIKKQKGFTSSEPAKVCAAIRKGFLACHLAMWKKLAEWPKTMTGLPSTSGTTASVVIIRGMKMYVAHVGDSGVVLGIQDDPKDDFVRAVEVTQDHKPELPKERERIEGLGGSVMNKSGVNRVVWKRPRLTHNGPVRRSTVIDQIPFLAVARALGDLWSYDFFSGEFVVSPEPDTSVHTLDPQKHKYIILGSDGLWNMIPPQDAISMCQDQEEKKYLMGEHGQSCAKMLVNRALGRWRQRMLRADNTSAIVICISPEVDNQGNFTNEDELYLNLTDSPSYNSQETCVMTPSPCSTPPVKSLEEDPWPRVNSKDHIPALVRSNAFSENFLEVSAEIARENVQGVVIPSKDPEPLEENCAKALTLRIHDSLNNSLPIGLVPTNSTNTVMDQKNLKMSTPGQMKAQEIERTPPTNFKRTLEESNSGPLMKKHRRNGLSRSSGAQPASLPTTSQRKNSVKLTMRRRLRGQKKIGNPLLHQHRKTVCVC

Regarding `CC(C)CC(=O)c1c(O)cc2c(c1O)C(CC(C)C)C1=C(O2)C(C)(C)C(=O)C(C)(C)C1=O` (stereo not given), the Potency is 20.9 µM (active) in [1]; 16.6 µM (active) in assay [3]; 26.4 µM (active) in assay [4]; 20.9 µM (active) in [6]; 594 nM (active) in [9]; 20.9 µM (active) in assay [11]. For the same compound, the values for the Potency in assay [12] and in assay [14] were 3.31 µM (active) and 6.6 µM (active), respectively. The compound was classed as inactive in assay [2], in [5], in [7], in assay [8], in [10] and in [13]. In addition, the compound was classed as inactive in [15].

Take `CCCC(CCC)C(=O)Nc1ccn([C@@H]2O[C@H](CO)[C@@H](O)C2(F)F)c(=O)n1`: the Potency result in assay [16] is “inactive”.

With `Oc1cccc(-c2c3nc(c(-c4cccc(O)c4)c4ccc([nH]4)c(-c4cccc(O)c4)c4nc(c(-c5cccc(O)c5)c5ccc2[nH]5)CC4)C=C3)c1`, the result in assay [17] was inactive. Further, the Potency in assay [18] is 1.58 µM (active).

Turning to `O=C(Cc1cccc(OC(F)(F)F)c1)Nc1ccc(CCCCc2nnc(NC(=O)Cc3ccccn3)s2)nn1`, in assay [16], the Potency result is “inactive”.

As to `Cc1c(F)ccc(C(=O)Nc2cc([N+](=O)[O-])ccc2N2CCN(C)CC2)c1Cl`, the Potency result in [16] was “inactive”.

Regarding `C1=C/COCc2cc(ccc2OCCN2CCCC2)Nc2nccc(n2)-c2cccc(c2)COC/1`, the Potency in [16] was 2.34 µM (active).

`C[C@@H]1CN(CC(=O)N2CC(C)(C)c3ncc(Cc4ccc(F)cc4)cc32)[C@@H](CN2CCOC[C@H]2C)CN1`: in assay [16], the Potency result is “inactive”.

Turning to `Cc1cc2c(F)c(Oc3ncnn4cc(OCC(C)OC(=O)C(C)N)c(C)c34)ccc2[nH]1` (stereo not given), the Potency result in [16] is “inactive”.

As to `CCOC(=O)[C@@]1(CCCCCCOc2ccc(Cl)cc2)CO1`, the Potency result in [16] was “inactive”.

For `COc1cccc(OCCCN)c1-c1cc(Nc2cnc(C#N)cn2)n[nH]1`, in assay [16], the Potency was 6.58 µM (active).
